# PubChem BioAssay (EPA / NIEHS)
# Activity calls are given as the source filed them. Rule for the calls: active = hit-call score of the fitted dose curve at least 0.9, where 1 is the maximum; inactive = score below 0.9.
# Assay: CCTE_Shafer_MEA_dev_per_burst_interspike_interval: CCTE's Neural Network Formation Assay for Burst Interspike Interval, Shafer Lab (AID 2284044);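 note: mean spike spacing inside bursts as AUC over recordings on days 5 7 9 12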;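 for AC50: potency for a decrease of within-burst interspike interval below DMSO level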
# Procedure: CCTE_Shafer_MEA_dev assay is conducted using Axion Biosystems 48 well microelectrode array (MEA) plates and Maestro recording system. Each well of the MEA plate contains a grid of 16 microelectrodes embedded in the culture surface. Electrically active cells, such as neurons, can be cultured over the electrodes, and electrical activity in these cells can be recorded extracellularly. The spontaneous firing of neurons is captured from each electrode on a microsecond timescale providing both temporally and spatially precise data. […] The CCTE_Shafer_MEA_dev assay uses primary cultures of rat cortical neurons. Recordings are made on days post-plating 5, 7, 9 and 12. As these cultures mature over time, neural networks develop functional activity and form cohesive networks in which electrical activity can be highly coordinated. CCTE_Shafer_MEA_dev_per_burst_interspike_interval is 1 of 19 assay components of the CCTE_Shafer_MEA_dev assay. It measures the average time interval between spikes (action potential firings) within a single-electrode burst (temporally-clustered group of spikes) during a recording in a microelectrode array (MEA) using Axion Biosystems Maestro 768 channel amplifier with the AxIS adaptive spike detector. The mean inter-spike interval within bursts is averaged across the actively bursting electrodes to report a well-mean value. To collapse across multiple recordings made on days post-plating 5, 7, 9 and 12, the trapezoidal area-under-the-curve of the component is calculated.Data from the assay component CCTE_Shafer_MEA_dev_per_burst_interspike_interval was analyzed into 1 assay endpoint. This assay endpoint, CCTE_Shafer_MEA_dev_per_burst_interspike_interval, was analyzed in the negative analysis fitting direction relative to DMSO as the negative control and baseline of activity. Using a type of functional reporter, gain or loss-of-signal activity can be used to understand electrical activity.
# On the day prior to culture, each well was coated thoroughly with 150 uL of 0.05% polyethyleneimine (PEI, Sigma Cat P3143) in 50 mM HEPES (Sigma Cat H7523) at a pH of 8. The plate was incubated at 37C for one hour. PEI was rinsed out with 500 uL of sterile water three times. Plates were stored at 4C until the day of culture. This culture was plated at a seeding density of 1.5 x 10^5 cells/well on a 48-well MEA plate, prepared as described above. Cells were administered via a 25 uL media/laminin ([…]; Sigma Cat L2020-1MG) drop directly onto the microelectrode array, as adding the cells with the laminin results in better attachment than pre-coating with laminin. After 2 hours, an additional 475 uL of cortical media was added and the cells returned to the incubator. Exposure starts at day 0 of plating and is continued over twelve days of network development until the experiment is terminated. Cells are fed with fresh medium on DIV 5 and 9, following the recordings on those days. The entire volume of media in the well is exchanged and any vehicle or compound treatment is renewed. Complete details are found in OP-NHEERL/ISTD/SBB/TJS/2015-03-r0 (available on request, email shafer.tim@epa.gov). Measurement of the electrical activity is non-invasive, and recordings can be made from the same plate over multiple different days of the culture. In cortical neurons, this allows for the measurement of extracellular action potentials over the period during which networks form in the MEA plate.
Structure (SMILES),outcome,AC50
CCOP(=S)(OCC)SCSCC,inactive,
O=P1(N(CCCl)CCCl)NCCCO1 (centres undefined),inactive,
c1ccc(OP(Oc2ccccc2)Oc2ccccc2)cc1,inactive,
O=C(O)C(F)(F)C(F)(F)C(=O)O,inactive,
O=P(Oc1ccccc1)(Oc1ccccc1)Oc1ccccc1,inactive,
CCC1(c2ccccc2)C(=O)N=C(O)NC1=O (centres undefined),inactive,
OCC(F)(F)OC(F)(F)C(F)(F)OC(F)(F)C(F)(F)OC(F)(F)F,inactive,
CC(C)(C)c1ccccc1OP(=O)(Oc1ccccc1)Oc1ccccc1,inactive,
CC(O)C(F)(F)C(F)(F)F (centres undefined),inactive,
CCOc1ccc(C(C)(C)COCc2cccc(Oc3ccccc3)c2)cc1,,14 µM (active)
O=S(=O)(c1ccc(O)cc1)c1ccc(O)cc1,inactive,
OCC(F)(F)OC(F)(F)C(F)(F)OC(F)(F)CO,inactive,
O=C(O)C(F)(OC(F)(F)C(F)(F)C(F)(F)F)C(F)(F)F (centres undefined),inactive,
O=C(O)C=CC(F)(C(F)(F)F)C(F)(F)F,inactive,
CCCCC(CC)COP(=O)(Oc1ccccc1)Oc1ccccc1 (centres undefined),inactive,
O=C(O)C(F)(F)OC(F)(F)C(F)(F)OC(F)(F)C(=O)O,inactive,
O=C(O)C(F)(F)OC(F)(F)C(F)(F)OC(F)(F)F,inactive,
C=CC(=O)OCC(F)(F)C(F)F,,2.98 µM (active)
CCCCC(CC)COC(=O)c1c(Br)c(Br)c(Br)c(Br)c1C(=O)OCC(CC)CCCC (centres undefined),inactive,
OCC(F)(F)OC(F)(F)C(F)(F)OC(F)(F)C(F)(F)OC(F)(F)CO,inactive,
ClC1=C(Cl)C2(Cl)C3C(Cl)C(Cl)CC3C1(Cl)C2(Cl)Cl (centres undefined),,3.93 µM (active)
c1cc2c3c(cccc3c1)CC2,inactive,
CO/N=C(/C(=O)OC)c1ccccc1COc1ccccc1C,,2.25 µM (active)
O=C(O)C1C(C(=O)O)C2(Cl)C(Cl)=C(Cl)C1(Cl)C2(Cl)Cl (centres undefined),inactive,
